Results filed as inconclusive are left out. Activity calls are given as the source filed them. Rule for the calls, unless noted: active = hit-call score of the fitted dose curve at least 0.9, where 1 is the maximum; inactive = score below 0.9.
Assays:
[1] = CPHEA_Stoker_NIS_Cytotoxicity: Cytotoxicity Assessment for CPHEA's Radioactive Iodide Uptake (RAIU) Assay for Sodium/Iodide Symporter (NIS) Inhibition, Stoker and Laws Labs (AID 2283897; active = hit-call score of the fitted dose curve at least 0.9, where 1 is the maximum;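 for AC50: active means loss of ATP signal versus DMSO meaning cytotoxicity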)
Method in brief: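 CellTiter-Glo ATP luminescence gauged viability in HEK293T cells expressing human NIS after 2 h chemical exposure. Concentrations ran 0.001–100 uM in 0.5% DMSO; DMSO served as baseline for the loss-of-signal fit.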

[2] = CEETOX_H295R_11DCORT_noMTC: CeeTox H295R High-throughput Steroidogenesis Assay for 11-Deoxycortisol (11DCORT), maximum tolerated concentration (MTC) filtered results only (AID 2283911); conditions: actives raise or lower the signal
Method in brief: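 H295R, OECD 456-based; 10 uM forskolin 48 h → compound (0.1% DMSO) 48 h → medium extracted, 11DCORT by LC-MS/MS. Gain/loss vs DMSO control, all concentrations kept regardless of MTT viability.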

[3] = CEETOX_H295R_OHPREG_noMTC: CeeTox H295R High-throughput Steroidogenesis Assay for OH-Pregnenolone (OHPREG), maximum tolerated concentration (MTC) filtered results only (AID 2283912); conditions: actives raise or lower the signal
Method in brief: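 H295R human adrenal cells, forskolin-prestimulated (10 uM, 48 h), then exposed to test chemical in 0.1% DMSO for 48 h. 17alpha-hydroxypregnenolone in medium measured by HPLC-MS/MS after MTBE extraction; bidirectional fit versus DMSO, concentrations not MTC-filtered.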

[4] = CEETOX_H295R_OHPROG_noMTC: CeeTox H295R High-throughput Steroidogenesis Assay for OH-Progesterone (OHPROG), maximum tolerated concentration (MTC) filtered results only (AID 2283914); conditions: actives raise or lower the signal
Method in brief: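 H295R human adrenal cells prestimulated 48 h with 10 uM forskolin, then exposed 48 h to test chemical (0.1% DMSO final). Medium 17alpha-hydroxyprogesterone extracted with MTBE, quantified by HPLC-MS/MS; bidirectional fit versus DMSO, concentrations not MTC-filtered.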

[5] = CEETOX_H295R_ANDR_noMTC: CeeTox H295R High-throughput Steroidogenesis Assay for Androstenedione (ANDR), maximum tolerated concentration (MTC) filtered results only (AID 2283915); conditions: actives raise or lower the signal
Method in brief: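 H295R cells, passage 10 or below, prestimulated 48 h with 10 uM forskolin, then exposed 48 h to chemical in 0.1% DMSO. Medium androstenedione extracted with MTBE, quantified by HPLC-MS/MS; concentrations not MTC-filtered; bidirectional fit versus DMSO.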

[6] = CEETOX_H295R_CORTISOL_noMTC: CeeTox H295R High-throughput Steroidogenesis Assay for Cortisol, maximum tolerated concentration (MTC) filtered results only (AID 2283916); conditions: actives raise or lower the signal
Method in brief: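 H295R adrenal cells were pre-stimulated 48 h with 10 uM forskolin, then exposed 48 h to test chemical in 0.1% DMSO. Medium cortisol was measured by MTBE extraction and HPLC-MS/MS; bidirectional fit versus DMSO, concentrations not MTC-filtered.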

[7] = CEETOX_H295R_CORTIC_noMTC: CeeTox H295R High-throughput Steroidogenesis Assay for Corticosterone (CORTIC), maximum tolerated concentration (MTC) filtered results only (AID 2283917); conditions: actives raise or lower the signal
Method in brief: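 H295R, 10 uM forskolin prestim 48 h → test chem (0.1% DMSO final) 48 h → media MTBE extraction → HPLC-MS/MS corticosterone. Bidirectional fit vs DMSO baseline; no MTT-based MTC filtering.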

[8] = CEETOX_H295R_DOC_noMTC: CeeTox H295R High-throughput Steroidogenesis Assay for DOC, maximum tolerated concentration (MTC) filtered results only (AID 2283918); conditions: actives raise or lower the signal
Method in brief: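 H295R cells prestimulated 48 h with 10 uM forskolin, then exposed 48 h to test chemical (0.1% DMSO final). Medium 11-deoxycorticosterone extracted with MTBE, quantified by HPLC-MS/MS; bidirectional fit versus DMSO, concentrations not MTC-filtered.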

[9] = CEETOX_H295R_ESTRADIOL_noMTC: CeeTox H295R High-throughput Steroidogenesis Assay for Estradiol, maximum tolerated concentration (MTC) filtered results only (AID 2283919); conditions: actives raise or lower the signal
Method in brief: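 H295R human adrenal cells pre-stimulated 48 h with 10 uM forskolin, then exposed 48 h to chemical (0.1% DMSO final). Estradiol in medium measured by HPLC-MS/MS after MTBE extraction and dansyl derivatization; bidirectional fit versus DMSO, concentrations not MTT-filtered.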

[10] = CEETOX_H295R_PROG_noMTC: CeeTox H295R High-throughput Steroidogenesis Assay for Progesterone (PROG), maximum tolerated concentration (MTC) filtered results only (AID 2283920); conditions: actives raise or lower the signal
Method in brief: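 H295R human adrenal cells were prestimulated 48 h with 10 uM forskolin, then exposed 48 h to test chemical (0.1% DMSO final). Progesterone in medium was quantified by HPLC-MS/MS; bidirectional fitting versus DMSO, concentrations not MTC-filtered.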

[11] = CEETOX_H295R_ESTRONE_noMTC: CeeTox H295R High-throughput Steroidogenesis Assay for Estrone, maximum tolerated concentration (MTC) filtered results only (AID 2283921); conditions: actives raise or lower the signal
Method in brief: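 H295R cells prestimulated 48 h with 10 uM forskolin, then exposed 48 h to chemical in 0.1% DMSO; medium estrone measured by HPLC-MS/MS after MTBE extraction and dansyl derivatization, fitted bidirectionally versus DMSO without MTT-based MTC filtering.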

[12] = CEETOX_H295R_TESTO_noMTC: CeeTox H295R High-throughput Steroidogenesis Assay for Testosterone (TESTO), maximum tolerated concentration (MTC) filtered results only (AID 2283924); conditions: actives raise or lower the signal
Method in brief: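 H295R cells prestimulated 48 h with 10 uM forskolin, then exposed 48 h to chemicals in 0.1% DMSO final. Testosterone in medium quantified by MTBE extraction and HPLC-MS/MS; bidirectional fit versus DMSO, concentrations […] filtered by MTT-based maximum tolerated concentration.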

PGR (gene 5241) [13] = biological target: PGR (gene 5241) (UniProt P06401); test: TOX21_PR_BLA_Followup_Agonist_ratio: Tox21 HEK293 Progesterone Receptor (PR) Agonism Beta-lactamase Follow-Up Assay, Ratio (AID 2283933; active = hit-call score of the fitted dose curve at least 0.9, where 1 is the maximum)
Method in brief: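 PR-UAS-bla HEK293T cells (GAL4-UAS beta-lactamase reporter) in medium with 2% charcoal-stripped FBS received compounds after 6 hr at 37C, then incubated 16 hr. LiveBLAzer FRET substrate added, 2 hr room temperature; cleaved/uncleaved (ch2/ch1) ratio fitted upward versus DMSO.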

PGR (gene 5241) [14] = biological target: PGR (gene 5241) (UniProt P06401); test: TOX21_PR_BLA_Followup_Antagonist_ratio: Tox21 HEK293 Progesterone Receptor (PR) Antagonism Beta-lactamase Follow-Up Assay, Ratio (AID 2283934; active = hit-call score of the fitted dose curve at least 0.9, where 1 is the maximum)
Method in brief: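 PR-UAS-bla HEK293T cells in medium with 2% charcoal-stripped FBS were treated with compounds plus 1 nM (final) promegestone (R5020) for 16 hr at 37C. LiveBLAzer B/G FRET substrate was then added for 2 h at room temperature; signal is cleaved/uncleaved substrate ratio versus DMSO.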

[15] = TOX21_PR_BLA_Followup_Agonist_viability: Viability Assessment in the Tox21 HEK293 Progesterone Receptor (PR) Agonism Beta-lactamase Follow-Up Assay (AID 2283935; active = hit-call score of the fitted dose curve at least 0.9, where 1 is the maximum;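 note: signal loss means lower viability so actives are cytotoxic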)
Method in brief: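 PR-UAS-bla HEK293T cells in 2% charcoal-stripped FBS medium, compound added after 6 hr plating, 16 hr at 37C/5% CO2. After bla FRET read, CellTiter-Glo added; luminescence read after 30 min at room temperature; signal loss marks cytotoxicity.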

[16] = TOX21_PR_BLA_Followup_Antagonist_viability: Viability Assessment in the Tox21 HEK293 Progesterone Receptor (PR) Antagonism Beta-lactamase Follow-Up Assay (AID 2283936; active = hit-call score of the fitted dose curve at least 0.9, where 1 is the maximum;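 note: hits lower the luminescence signal meaning cytotoxicity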)
Method in brief: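 PR-UAS-bla HEK293T cells (3,000/well, 2% charcoal-stripped FBS) given compound plus R5020 agonist, 16 h at 37C. CellTiter-Glo added after bla read, 30 min at room temperature; luminescence loss indicates cytotoxicity.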

PGR (gene 5241) [17] = biological target: PGR (gene 5241) (UniProt P06401); test: TOX21_PR_LUC_Followup_Agonist: Tox21 HEK293 Progesterone Receptor (PR) Agonism Luciferase Follow-Up Assay (AID 2283937)
Method in brief: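 HEK293-PR-A-luc cells, pre-cultured 5 days in medium with 10% charcoal-stripped FBS, were seeded at 3,000 cells/well, rested 5 h at 37C, then exposed to compounds 16 h at 37C; luciferase read by ONE-Glo luminescence after 30 min.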

PGR (gene 5241) [18] = biological target: PGR (gene 5241) (UniProt P06401); test: TOX21_PR_LUC_Followup_Antagonist: Tox21 HEK293 Progesterone Receptor (PR) Antagonism Luciferase Follow-Up Assay (AID 2283938; active = hit-call score of the fitted dose curve at least 0.9, where 1 is the maximum;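 note: curve fitted upward as signal gain over DMSO baseline despite antagonist label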)
Method in brief: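 Luminescence from ONE-Glo reagent, measured after 30 min at room temperature, served as readout. Cells (HEK293 carrying PR-A-luc) had been treated 16 h at 37C with DMSO-dissolved compounds. Activity was fitted against DMSO controls.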

[19] = biological target: Thyroid hormone receptor alpha (Rattus norvegicus) + Thyroid hormone receptor beta (Rattus norvegicus) (UniProt P18113+P63059); test: TOX21_TR_LUC_GH3_Agonist_Followup: Tox21 GH3 Thyroid Hormone Receptor Agonism Luciferase Follow-Up Assay (AID 2283939; active = hit-call score of the fitted dose curve at least 0.9, where 1 is the maximum)
Method in brief: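 Rat GH3 cells (1,500/well) in serum-free assay medium, treated with 15-point series, 92 uM to 5 nM final, for 24 h at 37C. Luciferase via ONE-Glo luminescence; gain of signal fitted against DMSO, T3 positive control.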

[20] = TOX21_PR_LUC_Followup_Antagonist_viability: Viability Assessment in the Tox21 HEK293 Progesterone Receptor (PR) Antagonism Luciferase Follow-Up Assay (AID 2283940; active = hit-call score of the fitted dose curve at least 0.9, where 1 is the maximum)
Method in brief: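 HEK293-PR-A-luc cells, precultured 5 days in assay medium with 10% charcoal-stripped FBS, were seeded at 3,000 cells/well, treated with compounds in DMSO for 16 h at 37C, and viability was read as cellular ATP by CellTiter-Glo luminescence.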

Sequence of PGR (gene 5241) (P06401 whole entry, looked up, the tested form may be a part): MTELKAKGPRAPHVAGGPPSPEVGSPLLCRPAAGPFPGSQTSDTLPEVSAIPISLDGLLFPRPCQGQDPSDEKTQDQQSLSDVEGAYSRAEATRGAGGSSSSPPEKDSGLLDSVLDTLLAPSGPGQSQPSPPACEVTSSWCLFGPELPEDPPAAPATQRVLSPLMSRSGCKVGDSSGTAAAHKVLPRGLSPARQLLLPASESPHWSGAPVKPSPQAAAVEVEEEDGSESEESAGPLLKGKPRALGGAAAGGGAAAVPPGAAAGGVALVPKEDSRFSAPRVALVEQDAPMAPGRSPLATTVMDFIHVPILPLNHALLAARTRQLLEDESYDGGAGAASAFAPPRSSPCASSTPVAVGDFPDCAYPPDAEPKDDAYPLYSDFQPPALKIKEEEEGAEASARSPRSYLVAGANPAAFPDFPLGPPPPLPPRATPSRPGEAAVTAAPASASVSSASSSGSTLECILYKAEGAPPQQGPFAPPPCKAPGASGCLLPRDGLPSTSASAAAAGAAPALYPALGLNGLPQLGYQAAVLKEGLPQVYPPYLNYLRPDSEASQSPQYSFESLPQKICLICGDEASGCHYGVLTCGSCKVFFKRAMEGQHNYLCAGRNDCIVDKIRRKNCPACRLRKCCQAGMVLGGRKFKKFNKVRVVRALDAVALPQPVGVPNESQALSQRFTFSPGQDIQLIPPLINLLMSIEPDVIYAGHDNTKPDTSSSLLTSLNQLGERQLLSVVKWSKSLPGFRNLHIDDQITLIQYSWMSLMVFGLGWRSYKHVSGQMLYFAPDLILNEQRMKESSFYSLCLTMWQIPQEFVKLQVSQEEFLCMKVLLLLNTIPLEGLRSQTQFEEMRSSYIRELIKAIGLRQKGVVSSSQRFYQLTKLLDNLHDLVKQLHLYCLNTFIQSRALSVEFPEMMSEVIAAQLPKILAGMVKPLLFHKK
Sequence of Thyroid hormone receptor alpha (Rattus norvegicus) + Thyroid hormone receptor beta (Rattus norvegicus) (P63059 whole entry, looked up): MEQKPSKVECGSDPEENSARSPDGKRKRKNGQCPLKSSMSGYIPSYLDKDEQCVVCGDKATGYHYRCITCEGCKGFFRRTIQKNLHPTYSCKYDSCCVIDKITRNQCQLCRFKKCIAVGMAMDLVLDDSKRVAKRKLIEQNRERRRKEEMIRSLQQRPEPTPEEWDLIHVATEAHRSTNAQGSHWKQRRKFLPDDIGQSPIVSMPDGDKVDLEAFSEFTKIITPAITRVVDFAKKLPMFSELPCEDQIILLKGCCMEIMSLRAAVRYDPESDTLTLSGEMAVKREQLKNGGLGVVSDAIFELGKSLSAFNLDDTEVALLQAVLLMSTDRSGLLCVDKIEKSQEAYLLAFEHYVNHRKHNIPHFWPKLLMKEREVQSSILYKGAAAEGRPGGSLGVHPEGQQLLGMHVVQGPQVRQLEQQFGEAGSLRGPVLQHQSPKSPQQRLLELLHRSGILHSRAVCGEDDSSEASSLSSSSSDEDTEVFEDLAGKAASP
Sequence of Thyroid hormone receptor alpha (Rattus norvegicus) + Thyroid hormone receptor beta (Rattus norvegicus) (P18113 whole entry, looked up): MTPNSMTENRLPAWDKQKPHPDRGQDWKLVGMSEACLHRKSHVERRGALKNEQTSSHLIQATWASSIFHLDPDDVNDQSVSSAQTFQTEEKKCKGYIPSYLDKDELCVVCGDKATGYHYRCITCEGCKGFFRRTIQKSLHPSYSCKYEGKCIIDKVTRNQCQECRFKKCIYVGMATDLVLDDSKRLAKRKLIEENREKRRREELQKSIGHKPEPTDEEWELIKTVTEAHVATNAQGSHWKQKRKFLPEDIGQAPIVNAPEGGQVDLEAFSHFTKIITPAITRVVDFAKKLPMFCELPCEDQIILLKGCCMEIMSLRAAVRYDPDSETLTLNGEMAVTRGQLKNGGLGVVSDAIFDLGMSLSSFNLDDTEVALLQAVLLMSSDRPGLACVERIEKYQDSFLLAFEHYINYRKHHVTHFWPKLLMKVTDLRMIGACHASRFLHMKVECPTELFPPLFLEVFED

CCCCCCCC/C=C\CCCCCCCC(=O)N(C)CC(=O)O
outcome [1]: inactive

O=C1C=CC(=O)N1c1ccccc1
AC50 [1]: 81.6 µM (active)

CC(C)(C)c1cc(CCC(=O)NCCCCCCNC(=O)CCc2cc(C(C)(C)C)c(O)c(C(C)(C)C)c2)cc(C(C)(C)C)c1O
outcome [2]: inactive | outcome [3]: inactive | AC50 [4]: 0.203 µM (active) | outcome [5]: inactive | outcome [6]: inactive | outcome [7]: inactive | outcome [8]: inactive | outcome [9]: inactive | AC50 [10]: 0.452 µM (active) | outcome [11]: inactive | outcome [12]: inactive

CCCCCCCCn1sc(Cl)c(Cl)c1=O
outcome [1]: inactive

CCCCCCCCCc1ccc(OCCO)cc1
AC50 [1]: 24.3 µM (active)

CCc1cc(Cc2cc(CC)c(N)c(CC)c2)cc(CC)c1N
outcome [1]: inactive

Nc1c(Br)cc([N+](=O)[O-])cc1Br
outcome [2]: inactive | outcome [3]: inactive | AC50 [4]: 20.7 µM (active) | outcome [6]: inactive | outcome [7]: inactive | outcome [8]: inactive | outcome [9]: inactive | outcome [10]: inactive | outcome [11]: inactive

COCCOCCC[Si](C)(O[Si](C)(C)C)O[Si](C)(C)C
outcome [1]: inactive

CCN=c1cc2oc3cc(NCC)c(C)cc3c(-c3ccccc3C(=O)OCC)c-2cc1C
AC50 [1]: 30.8 µM (active)

CCC(Cc1c(I)cc(I)c(N)c1I)C(=O)O (configuration not stated)
outcome [1]: inactive

O=C(c1ccccc1)c1ccc(O)cc1O
outcome [1]: inactive | outcome (PGR (gene 5241) [13]): inactive | AC50 (PGR (gene 5241) [14]): 63.5 µM (active) | outcome [15]: inactive | outcome [16]: inactive | outcome (PGR (gene 5241) [17]): inactive | AC50 (PGR (gene 5241) [18]): 33.5 µM (active) | outcome [19]: inactive | outcome [20]: inactive

CCCCCCCCCCCCC[N+](C)(C)Cc1ccccc1
outcome [1]: inactive

CCCCCCCCCCCCCC[P+](CCCC)(CCCC)CCCC
AC50 [1]: 15.9 µM (active)

CC(C)Nc1ccc(NC(C)C)c2c1C(=O)c1ccccc1C2=O
AC50 [1]: 15.3 µM (active)

CCN=C1C=CC(=C(c2ccc(N(CC)CC)cc2)c2ccc(N(CC)CC)cc2)c2ccccc21
AC50 [1]: 10 µM (active)

C[C@]12CC[C@H]3C(=CCc4cc(O)ccc43)[C@@H]1CCC2=O
outcome [1]: inactive

— PubChem BioAssay (EPA / NIEHS)
